From PubChem BioAssay (Tox21) come the findings set out here.

The target of assay [1] is Acetylcholinesterase (Homo sapiens) (UniProt P22303). In words: Acetylcholinesterase (AChE) small molecule antagonists: colormetric cell-based qHTS assay (AID 1347395). Further: nearly all actives have a fitted effect of over 30% in size. The method in brief:
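Homogeneous whole-cell format. SH-SY5Y cells seeded overnight, dosed with compound (30 min, 37 C, 5% CO2), then given DTNB/acetylthiocholine cocktail for 90 min at 37 C; colorimetric signal.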
Background: Quantitative high-throughput screening tests each substance at several concentrations.

The target is the same in assay [2]. Put plainly: Acetylcholinesterase (AChE) small molecule antagonists: enzyme-based qHTS assay (AID 1347397). Further: nearly all actives have a fitted effect of over 55% in size. Conditions: Potency: AChE enzyme activity inhibition; outcome: AChE enzyme activity inhibition. The method in brief:
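Absorbance-based detection of thiocholine with DTNB served as the read-out. Recombinant human AChE was exposed to compound for 30 min at RT before a 10 min RT incubation with acetylthiocholine.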

For assay [3] the target is unchanged. In words: Acetylcholinesterase (AChE) small molecule antagonists: fluorescence cell-based qHTS assay (AID 1347398). Further: nearly all actives have a fitted effect of over 50% in size. Conditions: Potency: AChE activity; outcome: AChE activity. An outline of the steps:
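Fluorimetric cell-based assay: intact SH-SY5Y cells, 30 min compound preincubation at 37 C, acetylthiocholine substrate with thiol probe Thiolite Green, 40 min RT development, fluorescence 490/520 nm.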

For assay [4] the target is unchanged. In words: Acetylcholinesterase (AChE) small molecule antagonists: enzyme-based qHTS assay with human liver microsomes (AID 1347399). Further: nearly all actives have a fitted effect of over 60% in size. The note with it: Potency: qHTS inhibition; outcome: qHTS inhibition. The method in brief: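 Recombinant human AChE (50 mU/mL in the enzyme mix) and human liver microsomes (0.25 mg/mL final) were preincubated with compound and NADPH (0.25 mg/mL final) for 30 min at 37 C. Acetylthiocholine/DTNB was then added; thiocholine was read colorimetrically after 10 min at room temperature.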

Structures are written as SMILES. Values joined by “and” are separate entries in the source; they are usually repeats but may differ in a detail not shown here. Equal values may be shown once. Inconclusive results are not listed. A structure can be active in one record and inactive in another. Active and inactive are the calls of the source. The call rests on the fitted dose curve.
On the % scale 0 is the no-effect control and ±100 the full control effect; potency means the concentration at half of the fitted maximal effect.

Sequence of Acetylcholinesterase (Homo sapiens) (P22303 whole entry, looked up): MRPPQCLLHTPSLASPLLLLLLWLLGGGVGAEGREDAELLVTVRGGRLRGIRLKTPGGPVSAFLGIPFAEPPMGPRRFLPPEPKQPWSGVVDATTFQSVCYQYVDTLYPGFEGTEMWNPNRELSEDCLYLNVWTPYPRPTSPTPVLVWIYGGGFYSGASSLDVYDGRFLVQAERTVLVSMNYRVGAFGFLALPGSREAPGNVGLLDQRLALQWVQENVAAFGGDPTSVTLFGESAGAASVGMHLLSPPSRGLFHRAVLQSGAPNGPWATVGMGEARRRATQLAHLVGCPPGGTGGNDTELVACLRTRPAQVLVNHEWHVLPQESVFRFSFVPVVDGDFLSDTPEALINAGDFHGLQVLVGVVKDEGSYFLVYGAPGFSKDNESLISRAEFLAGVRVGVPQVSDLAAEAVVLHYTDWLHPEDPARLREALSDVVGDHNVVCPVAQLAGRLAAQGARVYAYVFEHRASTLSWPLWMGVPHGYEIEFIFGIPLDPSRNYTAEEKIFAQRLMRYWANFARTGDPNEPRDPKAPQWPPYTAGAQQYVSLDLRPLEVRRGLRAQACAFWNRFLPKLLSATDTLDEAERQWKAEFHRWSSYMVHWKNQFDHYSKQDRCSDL

Take `O=C(c1cc(O)c(O)c(O)c1)c1ccc(O)c(O)c1O`: the Potency result in assay [1], in assay [2], in assay [3] and in assay [4] was “inactive” each time.
Regarding `Nc1cccc(O)c1`, the Potency entry in assay [1], in assay [2], in assay [3] and in assay [4] was “inactive” in each case.
`CCC1CCC(CCC(=O)O)C1` (stereo not given): the Potency entry in assay [1], in assay [2], in assay [3] and in assay [4] was “inactive” throughout.
Consider `CCCCCCCC(=O)[O-].CCCCCCCC(=O)[O-].[Zn+2]`, for which the Potency entry in assay [1], in assay [2], in assay [3] and in assay [4] was “inactive” throughout.
Consider `CCCC(=O)Nc1ccc(O)c(C(C)=O)c1`, for which the Potency result in assay [1], in assay [2], in assay [3] and in assay [4] was “inactive” throughout.
Turning to `O=C(O)Cc1ccc2c(c1)C(=O)c1ccccc1CO2`, the Potency result in assay [1], in assay [2], in assay [3] and in assay [4] was “inactive” throughout.
Take `CN1CN(C)CN(C)C1`: the Potency entry in assay [1], in assay [2], in assay [3] and in assay [4] was “inactive” throughout.
Consider `N#Cc1cc2ccccc2c2ccccc12`, for which the Potency result in assay [1], in assay [2], in assay [3] and in assay [4] was “inactive” throughout.
With `O=c1c(O)c(-c2ccc(O)c(O)c2)oc2cc(O)cc(O)c12`, the Potency entry in assay [1], in assay [2], in assay [3] and in assay [4] was “inactive” throughout.
For `Cc1cccc(S(=O)(=O)O)c1C`, the Potency entry in assay [1], in assay [2], in assay [3] and in assay [4] was “inactive” each time.
In the case of `O=c1oc2c(O)c(O)cc3c(=O)oc4c(O)c(O)cc1c4c23`, in assay [1], the activity, negative = inhibition was -4.32% [at 23.6 µM] (inactive). Moreover, the activity change, negative = inhibition is 3.59% [at 23.6 µM] (inactive) in assay [2], 4.39% [at 23.8 µM] (inactive) in assay [3] and -1.34% [at 23.6 µM] (inactive) in assay [4].
Take `O=c1n(CCO)c(=O)n(CCO)c(=O)n1CCO`: the Potency result in assay [1], in assay [2], in assay [3] and in assay [4] was “inactive” each time.
Regarding `C[Si](C)(C)N[Si](C)(C)C`, the Potency result in assay [1] was “inactive”. Also, the Potency is 3.96 µM (active) and inactive in assay [2]; 1.98 µM (active) and inactive in assay [3]; 19.8 µM (active) and inactive in assay [4].
`CN(C)C(=S)SC(=S)N(C)C`: the Potency in assay [1] is 56.4 µM (active) and inactive; in assay [3], 35.6 µM (active) and inactive. Besides, the Potency result in assay [2] and in assay [4] was “inactive” throughout.
With `COC(=O)c1cccc(C(=O)OC)c1`, the Potency entry in assay [1], in assay [2], in assay [3] and in assay [4] was “inactive” each time.
Turning to `CCCOC(=O)c1cc(O)c(O)c(O)c1`, the Potency entry in assay [1], in assay [2], in assay [3] and in assay [4] was “inactive” each time.
Consider `Cc1ccc2cccnc2c1`, for which the Potency result in assay [1], in assay [2], in assay [3] and in assay [4] was “inactive” each time.
As to `O=C1c2ccccc2C(=O)C1c1ccccc1`, the Potency entry in assay [1], in assay [2], in assay [3] and in assay [4] was “inactive” in each case.
On to `O=c1c(-c2ccc(O)cc2)coc2cc(O)ccc12`, for which the Potency entry in assay [1], in assay [2], in assay [3] and in assay [4] was “inactive” in each case.
In the case of `CCc1cccc2c(CCO)c[nH]c12`, the Potency entry in assay [1], in assay [2], in assay [3] and in assay [4] was “inactive” throughout.
`CC1CN(c2ccccc2)NC1=O` (stereo not given): the Potency result in assay [1], in assay [2], in assay [3] and in assay [4] was “inactive” in each case.
Consider `CCCCC(CC)COC(=O)COc1ccc(Cl)cc1C` (stereo not given), for which the Potency entry in assay [1], in assay [2], in assay [3] and in assay [4] was “inactive” in each case.
In the case of `O=C1CCCCCN1`, the Potency result in assay [1], in assay [2], in assay [3] and in assay [4] was “inactive” each time.
Consider `CC(C)=CC=O`, for which the Potency result in assay [1], in assay [2], in assay [3] and in assay [4] was “inactive” throughout.
In the case of `CCC(C(=O)OCCN(CC)CC)c1ccccc1` (stereo not given), the Potency entry in assay [1], in assay [2], in assay [3] and in assay [4] was “inactive” in each case.
As for `CCCC1C(CC)=CC(CC)=CN1c1ccccc1` (stereo not given), the Potency result in assay [1], in assay [2], in assay [3] and in assay [4] was “inactive” in each case.
With `Oc1c(I)cc(I)c2cccnc12`, the Potency entry in assay [1], in assay [2], in assay [3] and in assay [4] was “inactive” throughout.
Take `C[C@]12C=CC(=O)C=C1CC[C@@H]1[C@@H]2C(=O)C[C@@]2(C)[C@H]1CC[C@]2(O)C(=O)CO`: the Potency result in assay [1], in assay [2], in assay [3] and in assay [4] was “inactive” each time.
For `O=C1Nc2ccccc2C1(c1ccc(O)cc1)c1ccc(O)cc1`, the Potency result in assay [1], in assay [2], in assay [3] and in assay [4] was “inactive” in each case.
As for `O=C(O)CCC(=O)c1ccc(-c2ccccc2)cc1`, the Potency entry in assay [1], in assay [2], in assay [3] and in assay [4] was “inactive” throughout.
In the case of `O=C1c2ccccc2C(=O)C1c1ccc2ccccc2n1`, the Potency entry in assay [1], in assay [2], in assay [3] and in assay [4] was “inactive” throughout.
In the case of `CCCCC(=O)O[C@]1(C(=O)CO)CC[C@H]2[C@@H]3CCC4=CC(=O)CC[C@]4(C)[C@H]3[C@@H](O)C[C@@]21C`, the Potency result in assay [1], in assay [2], in assay [3] and in assay [4] was “inactive” throughout.
Consider `CCOC(=O)Oc1ccc(CCNC(=O)[C@H](CCSC)NC(C)=O)cc1OC(=O)OCC`, for which the Potency result in assay [1], in assay [2], in assay [3] and in assay [4] was “inactive” in each case.
Turning to `CC(C)(c1cc(Br)c(O)c(Br)c1)c1cc(Br)c(O)c(Br)c1`, the Potency result in assay [1], in assay [3] and in assay [4] was “inactive” in each case. In assay [2], the Potency is 39.8 µM (active) and 70.8 µM (active) and 67.2 µM (active).
For the molecule `Cc1cc(C2(c3cc(C)c(O)cc3C)OS(=O)(=O)c3ccccc32)c(C)cc1O`, the Potency entry in assay [1], in assay [2], in assay [3] and in assay [4] was “inactive” in each case.
Turning to `CC(=O)Nc1ccc(OC(=O)c2ccccc2OC(C)=O)cc1`, the Potency entry in assay [1], in assay [2], in assay [3] and in assay [4] was “inactive” each time.
Regarding `NCCNCCO`, the Potency result in assay [1], in assay [2], in assay [3] and in assay [4] was “inactive” in each case.
As for `OC[C@H]1O[C@@H](OCCc2ccc(O)cc2)[C@H](O)[C@@H](O)[C@@H]1O`, the Potency result in assay [1], in assay [2], in assay [3] and in assay [4] was “inactive” throughout.
Consider `CC(C)(C)c1ccc(OC2CCCCC2O)cc1` (stereo not given), for which the Potency result in assay [1], in assay [2], in assay [3] and in assay [4] was “inactive” in each case.
In the case of `CC(C)c1cc(C(C)C)cc(C(C)C)c1`, the Potency result in assay [1], in assay [2], in assay [3] and in assay [4] was “inactive” each time.
As for `NC(Cc1c[nH]c2ccccc12)C(=O)O` (stereo not given), the Potency result in assay [1], in assay [2], in assay [3] and in assay [4] was “inactive” throughout.
As to `O=C(OCC1CCC2OC2C1)C1CCC2OC2C1` (stereo not given), the Potency result in assay [1], in assay [2], in assay [3] and in assay [4] was “inactive” in each case.
In the case of `COC(=O)/C=C(\C)CCC=C(C)C`, the Potency result in assay [1], in assay [2], in assay [3] and in assay [4] was “inactive” in each case.
As to `CCCCN(CCCC)C(=S)SSC(=S)N(CCCC)CCCC`, the Potency result in assay [1], in assay [2], in assay [3] and in assay [4] was “inactive” in each case.
As to `Fc1ccccc1`, the Potency entry in assay [1], in assay [2], in assay [3] and in assay [4] was “inactive” throughout.
On to `CCCCCCCC(=O)Oc1c(Br)cc(C#N)cc1Br`, for which the Potency result in assay [1], in assay [2], in assay [3] and in assay [4] was “inactive” throughout.
For `Cc1cc2c(cc1S(N)(=O)=O)S(=O)(=O)CCC2`, the Potency in assay [1] was 17.4 µM (active). Besides, the Potency result in assay [2], in assay [3] and in assay [4] was “inactive” each time.
Regarding `CC(COc1ccc(C(C)(C)C)cc1)OS(=O)OCCCl` (stereo not given), the Potency result in assay [1], in assay [2], in assay [3] and in assay [4] was “inactive” in each case.
For `CN1CCN(CCCN2c3ccccc3Sc3ccc(Cl)cc32)CC1`, the Potency entry in assay [1], in assay [2], in assay [3] and in assay [4] was “inactive” throughout.
Regarding `CC(=O)c1sc(C)nc1C`, the Potency result in assay [1], in assay [2], in assay [3] and in assay [4] was “inactive” in each case.
For the molecule `Oc1ccccc1-c1nnco1`, the Potency entry in assay [1], in assay [2], in assay [3] and in assay [4] was “inactive” in each case.
Regarding `O=C(OCc1ccccc1)c1ccc(O)cc1`, the Potency entry in assay [1], in assay [2], in assay [3] and in assay [4] was “inactive” each time.
On to `CC1=CC[C@@H](C(C)(C)O)CC1`, for which the Potency result in assay [1], in assay [2], in assay [3] and in assay [4] was “inactive” in each case.
With `CC(C)CCCCCCOC(=O)C1CCCCC1C(=O)OCCCCCCC(C)C` (stereo not given), the Potency entry in assay [1], in assay [2], in assay [3] and in assay [4] was “inactive” in each case.
As to `O=C=NCCCCCCN=C=O`, the Potency result in assay [1], in assay [2], in assay [3] and in assay [4] was “inactive” each time.
Consider `CCCC(=O)C(C)=O`, for which the Potency result in assay [1], in assay [2], in assay [3] and in assay [4] was “inactive” each time.
`O=C(O)C1(C(=O)O)CCC1.[NH2-].[NH2-].[Pt+2]`: the Potency entry in assay [1], in assay [3] and in assay [4] was “inactive” each time. Further, the Potency in assay [2] is 21.9 µM (active).
In the case of `CCCNC(C)(C)COC(=O)c1ccccc1`, the Potency result in assay [1], in assay [2], in assay [3] and in assay [4] was “inactive” in each case.
Turning to `Cc1cc(C)cc(N)c1`, the Potency result in assay [1], in assay [2], in assay [3] and in assay [4] was “inactive” in each case.
For `O=C1C(c2[nH]c3ccc(S(=O)(=O)O)cc3c2O)=Nc2ccc(S(=O)(=O)O)cc21`, the Potency result in assay [1], in assay [2], in assay [3] and in assay [4] was “inactive” throughout.
